Pf apPOL block: Pf-apPOL inhibitors, biochemical, fluorescence. inhibition, % at 10 µM. AID 1794808, 2022. 210,000 tested, 0.25% active. Recombinant Pf-apPOL, molecular beacon fluorescence, 1.5 h. Plasmodium falciparum apicoplast DNA polymerase (apPOL)
mHTT CaM bind: mutant huntingtin-calmodulin interaction inhibitors – biochemical, AlphaScreen, primary screen. P42858. AlphaScreen His-mHTT/GST-CaM binding, luminescence. inhibition, % at 15 µM. 190,000 tested, 3.6% active;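 note: 0% = both proteins with DMSO and 100% = one protein alone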
* hit, by the source's call; . = no result shown; ! = a repeat was not active. This excerpt belongs to a sample that is enriched for hits. Cut-off read from the data, not from the text of the source: active = inhibition above about 50%; inactive = the rest.

SMILES | Pf apPOL block | mHTT CaM bind
Cc1ccc(C)c(NC(=O)Cc2nc(-c3ccccc3)n[nH]2)c1 | -3 | -10
O=C(c1ccc(F)cc1)N1CCc2nc(-c3ccc(F)cc3)ncc2C1 | 1 | -11
Cc1cc(C)nc(NC(c2ccco2)c2ccc3cccnc3c2O)n1 (stereo unspecified) | -3 | 100*
CCOc1cc(/C=C2/C(=O)ON=C2C)ccc1OCc1ccc(Cl)cc1 | -7 | -5
CCOc1cc(/C=C2\SC(=Nc3ccccc3)NC2=O)cc(Br)c1O | -52 | 86*
OCCCn1c(-c2ccccc2)csc1=Nc1ccccc1 | -1 | 51*
COc1ccc(C2CC(c3cccc(Br)c3)Nc3ncnn32)cc1OC (stereo unspecified) | 1 | 39
Cc1ccc(N=CC=C2OC(C)(C)C(C)(C)O2)cc1 | -1 | 56*
O=C(NCc1ccc(F)cc1)C1CCN(c2nccn3nc(-c4cccs4)cc23)CC1 | 8 | 10
CCN1CCn2cc(S(=O)(=O)N3CCN(c4cccc(C)c4)CC3)cc2C1=O | -3 | 5
O=C(Nc1cccc(F)c1)/C(=C\c1cccc([N+](=O)[O-])c1)NC(=O)c1ccc(F)cc1Cl | -1 | 2
O=C(Nc1cc(F)c2nc(N3CCOCC3)ccc2c1)c1cccs1 | -5 | 7
Cc1nc(CCNC(=O)C2CCCN2C(=O)c2cccc(F)c2)cs1 (stereo unspecified) | -1 | -4
CCCN1C(=O)Cc2cc(C(=O)N3CCN(c4cccc(C)c4C)CC3)ccc21 | -2 | 55*
Cc1ccc(-n2c(-c3ccc(-n4c(C)ccc4C)cc3)n[nH]c2=S)cc1 | -1 | .
Cc1ccc(C(=O)N2CCc3c(c(-c4nc(-c5ccccc5)no4)nn3C)C2)cc1 | -4 | 4
CC(C)C1C(=O)N(Cc2cn(CC3CCCCC3)nn2)CCS(=O)(=O)N1Cc1ccc(-c2ccccc2)cc1 (stereo unspecified) | -4 | 30
O=S(=O)(Nc1ccc(F)cc1)c1ccc2[nH]c3c(c2c1)CCCC3 | -4 | 98*
COc1ccc(CNc2ccc3c(c2)CCC3)cc1 | 4 | 68*
COc1ccccc1CC(=O)N1CCC2(CC1)NC(=O)N(Cc1cccc(Cl)c1)C2=O | -4 | 23
O=C(NCCCN1CCCC1)c1cc2n(n1)CCCN(Cc1ccc(Cl)cc1)C2=O | -5 | 52*
Nc1cc(F)c(C(F)(F)F)c(F)c1 | . | -5
CN1CCCc2cc(C(=O)NC3CC3)sc21 | -3 | -1
CC(=O)Sc1nc(O)c(C=C2C=c3ccc(C)cc3=NC2=O)[nH]1 | 4 | 13
CC(C)c1cc(C2CCCN2C(=O)Cc2ccccc2Cl)on1 (stereo unspecified) | 0 | -4
SMILES | Pf apPOL block | mHTT CaM bind
COc1cccc(C2C=C(c3cccc(Br)c3)Nc3nnnn32)c1 (stereo unspecified) | -6 | -13
CCc1nn2c(CNC(=O)c3ccccc3)c(C)nc2s1 | 1 | -5
CC(C)Cc1ccc(CN2C(C(C)C)C(=O)N(Cc3cn(CCC4OCCO4)nn3)CCS2(=O)=O)cc1 (stereo unspecified) | -8 | 8
O=C1C2CCCN2C(=O)c2ccccc2N1Cc1ccccc1 (stereo unspecified) | -5 | 1
CCCNC(=O)C(=O)Nc1ccc(OC)cc1 | 4 | -2
CCC(C)NC(=O)c1nnn(Cc2cccc(Cl)c2)c1-n1cccc1 (stereo unspecified) | 2 | -12
N=c1c(S(=O)(=O)c2ccccc2)cc2c(=O)n3ccccc3nc2n1CCc1ccccc1 | -3 | -9
CCCN1CCc2nc(N3CCN(c4ccccc4F)CC3)ncc2C1 | -4 | 15
O=C(NCc1cccs1)Nc1nc(-c2ccccn2)cs1 | -7 | 100*
Cc1ccc2[nH]c3c(c2c1)CCCC3=O | -6 | 2
COc1ccc(-c2ccc(N(C)C)cc2)cc1[C@H]1[C@@H]2C=CCC[C@@]2(C)C(=O)N1Cc1ccccc1 | -2 | 73*
Cc1ccc(OCC(=O)Nc2ccc(F)cc2)cc1 | 2 | -12
O=C(CN1C(=O)c2cccc([N+](=O)[O-])c2C1=O)Nc1ncc([N+](=O)[O-])s1 | -2 | 5
CCCOc1ccc(-c2[nH]ncc2Oc2ccccc2)c(O)c1 | -4 | 80*
Cc1ccc(C)c(NC(NC(=O)c2cc([N+](=O)[O-])cc([N+](=O)[O-])c2)C(Cl)(Cl)Cl)c1 (stereo unspecified) | 2 | 70*
O=C1CSC(c2cccc([N+](=O)[O-])c2)N1c1ccc(Oc2ccccc2)cc1 (stereo unspecified) | 0 | 78*
O=C1c2ccccc2C(=O)N1CN(C(=O)C(F)(F)F)c1ccccc1 | 1 | -3
C=C(C)Cn1c(C(=O)N2CCN(C)CC2)cc2sc(C)cc21 | -6 | 8
CC(C)(C)NC(=O)CCNS(=O)(=O)c1ccc(Br)s1 | 3 | -6
O=C1c2ccccc2C(=O)c2c1oc1c3c(ccc21)OCN(Cc1cccnc1)C3 | 12 | 94*!
COc1cccc(C2=NN(C(=O)CN3CCOCC3)C(c3ccccc3C)C2)c1 (stereo unspecified) | -2 | 38
Cc1c(Cc2ccccc2)sc(NC(=O)CCc2ccccc2)c1C(N)=O | -10 | 52*
Cn1nc(C(=O)NCc2ccc(F)cc2)c2c1CCN(C(=O)C1CCC1)C2 | -8 | 28
OC[C@@H]1[C@@H](c2ccc(F)cc2)C(c2cccc(Cl)c2)=NN1c1ccccc1 | 0 | 72*
COc1ccccc1CN[C@H]1CCC12CCCCC2 | -3 | -4
SMILES | Pf apPOL block | mHTT CaM bind
COc1ccc(C2=C/C(=C\c3cccs3)C(=O)O2)cc1 | -12 | 7
Cn1cnc2c1CN(CC(=O)NCc1cccc(C(F)(F)F)c1)CC2 | -6 | 68*
Cc1ccc2c(c1)-c1c(ssc1=Nc1cc(Cl)ccc1Cl)C(C)(C)N2 | . | 98*
CC(C)C(=O)Nc1ccc(NC(=O)c2ccc(Br)o2)cc1 | -6 | 3
Cc1ccc(C2CC(c3cccc(C)c3)=NN2C(=O)CN2CCOCC2)cc1 (stereo unspecified) | -6 | 85*
COc1cc(C=CC(=O)NCC(O)c2ccoc2)cc(OC)c1OC (stereo unspecified) | -3 | -3
Cc1ccc2[nH]cc(CCNC(=O)CC3CCN(C(=O)C4CCCCC4)CC3)c2c1 | -7 | 86*
COc1cc(C(=O)Nc2ccc(-n3nncc3-c3ccccc3)cc2)cc(OC)c1OC | -3 | 46
COc1ccc(OC)c(S(=O)(=O)N2CCCC(C)(C(=O)NCc3ccccc3)C2)c1 (stereo unspecified) | -3 | 15
O=C(c1cccs1)N1CCCC(c2ccnc(-c3ccccc3)n2)C1 (stereo unspecified) | -6 | 95*
O=C(Cc1cccs1)N1CCc2nc[nH]c2C1 | 4 | -3
O=S(=O)(NCCSC1CCCCC1)c1ccc2c(c1)OCCO2 | 3 | -4
